Here are results for 11 compounds from PubChem BioAssay (NCI).

Structures are written as SMILES. This is part of a sample that, as a whole, favours compounds with a hit. Of some 83,000 tested, about 20% had one in any assay.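 Treatment: one concentration, 48 hours, 96-well format. Scoring: percent growth, with anything below 10 considered active.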 Unmarked numbers belong to inactive results. Active and inactive are the calls of the source.

Some test systems named below: DU-145 prostate; MALME-3M melanoma; MDA-MB-231 breast; SF-268 CNS; SF-295 CNS; SF-539 CNS; M14 melanoma; HCT-15 colon; HT29 colon; SNB-75 CNS; SNB-19 CNS; U251 CNS; PC-3 prostate; SK-MEL-5 melanoma; UACC-62 melanoma; LOX IMVI melanoma; SK-MEL-28 melanoma; K-562 leukemia; RXF 393 renal.
Common to all, as to test: NCI-60 one-dose screen, 48 h (100 = growth as untreated, 0 = no growth, -100 = all killed)
Common to all, as to conditions: 10 µM unless noted

With `O=C(Nc1ccc(C(=O)Nc2ccc(C3=NCCCN3)cc2)cc1)Nc1ccc(C2=NCCCN2)cc1`, the growth was 96.1% in the assay with DU-145 prostate; 69.5% in the assay on MALME-3M melanoma; 92.4% in the assay on MDA-MB-231 breast; 110% with SF-268 CNS; 85.3% with SF-295 CNS; 87.2% in the assay with SF-539 CNS. For the same compound, the growth with M14 melanoma is 87%; in the assay with HCT-15 colon it was 100%; in the assay on HT29 colon, 92.8%; in the assay on SNB-75 CNS, 91%; with SNB-19 CNS, 95.6%; in the assay with U251 CNS, 84.6%. The growth in the assay on PC-3 prostate was 90%; with SK-MEL-5 melanoma, 54.7%; in the assay with UACC-62 melanoma it was 82.7%; with LOX IMVI melanoma, 85.8%; in the assay with SK-MEL-28 melanoma, 105%.

Take `COc1cc(C(=O)NNC(=O)c2ccc(NC(=O)CCl)cc2)cc(OC)c1OC`: the growth in the assay with DU-145 prostate is 91%; with K-562 leukemia, 53.7%; with MDA-MB-231 breast, 51.1%; with RXF 393 renal, 92.9%; with SF-268 CNS, 76.8%; with SF-295 CNS, 93.7%. Also, the growth in the assay on SF-539 CNS is 91.5%; in the assay with M14 melanoma, 82.6%; in the assay with HCT-15 colon it was 86.4%; with HT29 colon it was 60.5%; with SNB-75 CNS it was 87.4%; with SNB-19 CNS, 88.9%. The growth in the assay on U251 CNS is 11.1%; in the assay on PC-3 prostate, 66.1%; in the assay with SK-MEL-5 melanoma, 77.9%; in the assay with UACC-62 melanoma it was 66.9%; in the assay with LOX IMVI melanoma, 28.9%; in the assay on SK-MEL-28 melanoma, 86.9%.

Consider `CCN(CC)CCNc1ccc(N=Nc2cnc3ccccc3c2)c2ccccc12`, for which the growth was -85.1% (active) in the assay on DU-145 prostate; -56.5% (active) in the assay on MALME-3M melanoma; -87.6% (active) in the assay on MDA-MB-231 breast; -77.7% (active) in the assay with SF-268 CNS; -53.9% (active) with SF-295 CNS; -97.4% (active) with SF-539 CNS. For the same compound, the growth in the assay with M14 melanoma is -67.3% (active); in the assay on HCT-15 colon, -66.5% (active); in the assay with HT29 colon it was -90.3% (active); in the assay on SNB-75 CNS, -56.8% (active); in the assay with SNB-19 CNS, -71.7% (active); with U251 CNS, -76.9% (active). The growth with PC-3 prostate is -83.8% (active); in the assay with UACC-62 melanoma, -92.5% (active); in the assay on LOX IMVI melanoma, -81% (active); in the assay with SK-MEL-28 melanoma, -92.8% (active).

`N#Cc1c(-c2ccc(C(F)(F)F)cc2)c(F)c(NCCC2CCC(O)C2)n2c1nc1ccccc12` (centres undefined): the growth in the assay with DU-145 prostate was 47.2%; in the assay with K-562 leukemia, 25.9%; with MDA-MB-231 breast it was 22.1%; in the assay on RXF 393 renal, 41.4%; with SF-268 CNS, 70.7%; in the assay on SF-295 CNS, 55.4%. The growth in the assay with SF-539 CNS is 71.1%; in the assay with M14 melanoma it was 18.4%; in the assay on HCT-15 colon it was 49.6%; with HT29 colon it was 17.8%; with SNB-75 CNS, 68%; with SNB-19 CNS, 78.3%. Further, the growth is 61.4% in the assay with U251 CNS; 37.8% in the assay with PC-3 prostate; 61.8% in the assay on SK-MEL-5 melanoma; 6.38% (active) with LOX IMVI melanoma; 61.8% with SK-MEL-28 melanoma.

With `O=C(Nc1ccc(C2=NCCCN2)cc1)c1ccc(C(=O)Nc2ccc(C3=NCCCN3)cc2)nc1`, the growth in the assay on DU-145 prostate is 122%; in the assay on MALME-3M melanoma, 117%; with MDA-MB-231 breast it was 104%; in the assay on SF-268 CNS, 106%; in the assay with SF-295 CNS, 110%; with SF-539 CNS it was 104%. Moreover, the growth in the assay with M14 melanoma is 102%; in the assay with HCT-15 colon it was 108%; with SNB-75 CNS it was 87%; in the assay on U251 CNS it was 105%; in the assay with PC-3 prostate it was 106%; in the assay with SK-MEL-5 melanoma, 99.3%. For the same compound, the growth with SK-MEL-28 melanoma was 120%.

With `CCOC(=O)Sc1ncnc2nc[nH]c12`, the growth with DU-145 prostate is 38%; in the assay with MALME-3M melanoma it was 59.2%; in the assay with MDA-MB-231 breast it was 45.7%; with SF-268 CNS it was 65.8%; in the assay with SF-295 CNS, 36.8%; with SF-539 CNS, 36.7%. Also, the growth in the assay on M14 melanoma is 13.7%; with HCT-15 colon it was 82.5%; in the assay on SNB-75 CNS, 62%; in the assay with SNB-19 CNS, 91.1%; in the assay with U251 CNS, 91.7%; with PC-3 prostate it was 88%. For the same compound, the growth was 74.1% in the assay on SK-MEL-5 melanoma, 16% in the assay on UACC-62 melanoma, 7.98% (active) with LOX IMVI melanoma and 100% with SK-MEL-28 melanoma.

On to `COC(=O)c1[nH]cnc1/N=N/N(C)CCO`, for which the growth is 110% in the assay with DU-145 prostate; 119% in the assay on MALME-3M melanoma; 118% in the assay on MDA-MB-231 breast; 93% in the assay with SF-268 CNS; 112% with SF-295 CNS; 95% in the assay with SF-539 CNS. In addition, the growth in the assay on M14 melanoma was 101%; in the assay with HCT-15 colon, 109%; with HT29 colon it was 108%; in the assay with SNB-75 CNS it was 79%; in the assay with SNB-19 CNS it was 103%; in the assay on U251 CNS, 104%. Moreover, the growth was 109% in the assay with PC-3 prostate; 102% in the assay with SK-MEL-5 melanoma; 101% with UACC-62 melanoma; 101% in the assay on LOX IMVI melanoma; 117% with SK-MEL-28 melanoma.

For `COc1cc(OC)c(C(=O)/C=C/c2cc3c(cc2OCc2ccccc2)OC(C)(C)CC3)cc1CC=C(C)C`, the growth in the assay on DU-145 prostate is 51.9%; in the assay on MALME-3M melanoma, 77.8%; with MDA-MB-231 breast it was 52.4%; in the assay on SF-268 CNS, 49.1%; with SF-295 CNS, 66.9%; in the assay on SF-539 CNS, 79.4%. In addition, the growth is 68.2% in the assay on M14 melanoma; 39.7% with HCT-15 colon; 57.9% in the assay with HT29 colon; 39.2% in the assay with SNB-75 CNS; 80.7% with SNB-19 CNS; 29.7% in the assay with U251 CNS. Moreover, the growth was 25.2% in the assay with PC-3 prostate, 50.4% with SK-MEL-5 melanoma, 38.9% in the assay with LOX IMVI melanoma and 53.3% with SK-MEL-28 melanoma.

As to `CC(=Nc1ccccc1)C1=C(O)C(Cc2ccc(O)cc2)NC1=O` (centres undefined), the growth with DU-145 prostate was -28.6% (active); in the assay with MALME-3M melanoma, 58.6%; with MDA-MB-231 breast, 11.3%; in the assay on SF-268 CNS, 11.5%; in the assay with SF-295 CNS, -41.1% (active); with SF-539 CNS it was -33.7% (active). Further, the growth is 0.122% (active) in the assay on M14 melanoma; 12.1% with HCT-15 colon; 1.34% (active) with HT29 colon; 15.2% in the assay with SNB-75 CNS; 34% in the assay on SNB-19 CNS; 12.8% with U251 CNS. Besides, the growth was 15.7% with PC-3 prostate, 28.6% with UACC-62 melanoma, 19.2% in the assay on LOX IMVI melanoma and 40% in the assay with SK-MEL-28 melanoma.

Take `CCc1ccc(/C=C/c2ccc(O)c3ncccc23)[n+](C)c1`: the growth was 42.8% in the assay with DU-145 prostate; 63.5% in the assay with MALME-3M melanoma; 90.9% in the assay on MDA-MB-231 breast; 47.7% in the assay with SF-268 CNS; 58.5% in the assay with SF-295 CNS; 62.7% with SF-539 CNS. In addition, the growth with M14 melanoma was 47.6%; with HCT-15 colon, 85%; with HT29 colon, 50.9%; in the assay with SNB-75 CNS, 48.1%; in the assay on SNB-19 CNS, 41.1%; with U251 CNS, 25.9%. Besides, the growth was 61.3% with PC-3 prostate, 35.7% in the assay on UACC-62 melanoma, 55.6% in the assay on LOX IMVI melanoma and 60.7% with SK-MEL-28 melanoma.

For the compound `Fc1ccc(NCc2cn(-c3ccccc3)nc2-c2ccc(OCc3ccccc3)cc2)cc1Cl`, the growth was 107% in the assay on DU-145 prostate; 89.8% in the assay on K-562 leukemia; 72.7% in the assay on MDA-MB-231 breast; 112% with RXF 393 renal; 92.2% in the assay on SF-268 CNS; 87% with SF-295 CNS. The growth with SF-539 CNS was 93.3%; in the assay with M14 melanoma, 88.1%; in the assay with HCT-15 colon it was 92.2%; with HT29 colon, 71.3%; in the assay on SNB-75 CNS, 77.7%; in the assay on U251 CNS it was 97.1%. In addition, the growth with PC-3 prostate was 79.9%; in the assay on SK-MEL-5 melanoma, 101%; in the assay on UACC-62 melanoma, 90.7%; in the assay with LOX IMVI melanoma, 96.7%; in the assay with SK-MEL-28 melanoma it was 98.9%.
